Experiment [1] in a line: ACEA_ER_80hr: ACEA Biosciences xCELLigence Real-Time Cell Analysis on Estrogen Receptor Agonism for Proliferation (AID 2282667; active means hit-call score of the fitted dose curve at least 0.9, where 1 is the maximum). As to conditions: T47D proliferation, impedance (xCELLigence), 80 h. The essentials:
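Real-time electrical impedance tracked growth of the human breast line T47D, with the 80 h post-dosing value used. Dosing spanned eight 1:4 steps down from a 100 uM final top concentration, run in duplicate.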

The nature of experiment [2]: APR_HepG2_CellCycleArrest_24hr: Apredica 24-hour HepG2 Assay for Cell Cycle Arrest (AID 2282905).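 Further: cell cycle arrest scored as ratio of 2N to 4N nuclear DNA content.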 To be noted: imaging, actives raise or lower the signal. The essentials:
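After 24 h exposure at 0.39–200 uM in 0.5% DMSO, fixed cells received Hoechst 33342 staining. Imaging quantified per-nucleus DNA content; gain or loss fitted against DMSO controls.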

Experiment [3] is described as follows: APR_HepG2_NuclearSize_24hr: Apredica 24-hour HepG2 Assay for Nuclear Size (AID 2282907). As to conditions: high-content imaging, actives raise or lower the signal. In outline:
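Nuclear size from Hoechst 33342-stained, formaldehyde-fixed HepG2 nuclei imaged by high-content microscopy, after 24 h dosing at ten concentrations from 0.39 to 200 uM in 0.5% DMSO; gain or loss relative to DMSO baseline.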

Experiment [4] is described as follows: APR_HepG2_CellLoss_24hr: Apredica 24-hour HepG2 Assay for Cell Loss (AID 2282908).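 On AC50: fit in both directions so a hit may be cell loss or gain.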 To be noted: high-content imaging. The essentials: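 Nuclei stained with Hoechst 33342 after formaldehyde fixation (3.7%) were imaged at 20x to count cells. Exposure lasted 24 hr, at ten concentrations from 0.39 to 200 uM in duplicate, with 0.5% v/v DMSO. Fit bidirectional, relative to DMSO.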

Experiment [5] is described as follows: APR_HepG2_MicrotubuleCSK_24hr: Apredica 24-hour HepG2 Assay for Microtubule CSK Stabilty (AID 2282909). To be noted: HepG2 microtubule cytoskeleton imaging, actives raise or lower the signal. In outline:
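Fixed HepG2 cells were stained for alpha-tubulin and imaged after 24 hr exposure to ten concentrations spanning 0.39–200 uM in 0.5% DMSO. Signal change was fitted in both directions relative to DMSO; taxol was the positive control.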

The nature of experiment [6]: APR_HepG2_MitoticArrest_24hr: Apredica 24-hour HepG2 Assay for Mitotic Arrest (AID 2282910). To be noted: high-content imaging, actives raise or lower the signal. In outline:
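HepG2, 24 hr dosing, 0.39–200 uM, 0.5% DMSO final. Formaldehyde-fixed, Triton-permeabilised, anti-phospho-histone H3 plus Hoechst. ArrayScan imaging at 20x; bidirectional fit vs DMSO baseline.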

A short description of experiment [7]: APR_HepG2_MitoMembPot_24hr: Apredica 24-hour HepG2 Assay for Mitochondrial Membrane Potential (AID 2282911). As to conditions: imaging, actives raise or lower the signal. In outline:
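Cells are dosed for 24 hr across 0.39 to 200 uM with solvent held at 0.5% DMSO. They are then stained with 250 nM MitoTracker Red CMXRos for 30 min, fixed in 3.7% formaldehyde and imaged.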

Experiment [8] is described as follows: APR_HepG2_MitoMass_24hr: Apredica 24-hour HepG2 Assay for Mitochondrial Mass (AID 2282912). To be noted: high-content imaging, actives raise or lower the signal. In outline:
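Endpoint is MitoTracker Red CMXRos (250 nM, 30 min, pre-fixation) intensity from 20x high-content imaging, nuclei located by Hoechst. Human HepG2 cells received ten concentrations from 0.39 to 200 uM in 0.5% DMSO for 24 hr, duplicate wells. Bidirectional fit relative to DMSO.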

A short description of experiment [9]: APR_HepG2_p53Act_24hr: Apredica 24-hour HepG2 Assay for p53 Activation (AID 2282913).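 Further: p53 protein immunofluorescence averaged per cell in HepG2 with Hoechst nuclei.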 To be noted: high-content imaging, actives raise or lower the signal. In outline:
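Human HepG2 liver cells; 24 hr cpd treatment, 0.39–200 uM, 0.5% DMSO final. Fixed in 3.7% formaldehyde, permeabilized with 0.5% Triton X-100, stained with anti-p53/Cy5 plus Hoechst 33342. Six images per well at 20x; gain or loss vs DMSO.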

Experiment [10] in a line: APR_HepG2_CellCycleArrest_72hr: Apredica 72-hour HepG2 Assay for Cell Cycle Arrest (AID 2282914). As to conditions: high-content imaging, actives raise or lower the signal. In outline: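 Read-out is Hoechst-stained nuclear DNA content measured by automated fluorescence imaging (20x, six images per well), fitted in both directions relative to DMSO. Human HepG2 liver cells received 0.39–200 uM compound for 72 hr at 0.5% v/v DMSO.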

The nature of experiment [11]: APR_HepG2_CellLoss_72hr: Apredica 72-hour HepG2 Assay for Cell Loss (AID 2282915). As to conditions: high-content imaging. In outline: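 HepG2 cells exposed 72 h to compound at 0.39–200 uM (10 concentrations, duplicate) in 0.5% DMSO. Fixed with 3.7% formaldehyde and Hoechst 33342-stained. Imaged at 20x; nuclear count gives cell number, fitted bidirectionally versus DMSO.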

Experiment [12] in a line: APR_HepG2_P-H2AX_72hr: Apredica 72-hour HepG2 Assay for H2AX Phosphorylation (AID 2282916).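 Further: phospho-histone H2A.x immunostain intensity per cell marking DNA damage.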 As to conditions: imaging, actives raise or lower the signal. In outline:
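Phospho-histone H2A.x immunofluorescence, multiplexed with Hoechst and c-Jun, quantified by high-content imaging. Compounds applied to HepG2 for 72 h across ten concentrations (0.39–200 uM, 0.5% DMSO), in duplicate; DMSO baseline.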

The nature of experiment [13]: APR_HepG2_MitoMembPot_72hr: Apredica 72-hour HepG2 Assay for Mitochondrial Membrane Potential (AID 2282917). As to conditions: imaging, actives raise or lower the signal. In outline: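 HepG2 cells dosed 72 hr with compound at 0.39–200 uM in duplicate, 0.5% v/v DMSO final. Mitochondria stained with 250 nM MitoTracker Red CMXRos for 30 min before formaldehyde fixation, imaged by high-content fluorescence; bidirectional fit versus DMSO.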

Experiment [14] can be described thus: APR_HepG2_MicrotubuleCSK_72hr: Apredica 72-hour HepG2 Assay for Microtubule CSK Stabilty (AID 2282919). As to conditions: HepG2 microtubule cytoskeleton, high-content imaging, actives raise or lower the signal. In outline:
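HepG2, 72 hr cmpd exposure, 0.39–200 uM (10 pts, duplicate), 0.5% DMSO. 3.7% formaldehyde fix, 0.5% Triton perm, anti-alpha-tubulin/Cy5 plus Hoechst. HCS fluorescence intensity; bidirectional fit vs DMSO baseline; taxol as positive control.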

Experiment [15] is described as follows: APR_HepG2_P-H2AX_24hr: Apredica 24-hour HepG2 Assay for H2AX Phosphorylation (AID 2282920). As to conditions: high-content imaging, actives raise or lower the signal. The essentials: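 HepG2, 24 hr, cpd 0.39–200 uM (10 conc, duplicate), DMSO 0.5% v/v final. Fix 3.7% formaldehyde, Triton X-100 permeabilize, anti-phospho-H2A.x 1:200 + Hoechst 2 ug/mL. Imaged, bidirectional fit vs DMSO.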

Experiment [16] can be described thus: APR_HepG2_StressKinase_72hr: Apredica 72-hour HepG2 Assay for Stress Kinase (AID 2282921). As to conditions: HepG2 stress kinase (phospho-c-Jun) imaging, actives raise or lower the signal. The essentials:
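Stress kinase signal is phospho-c-Jun immunofluorescence (1:500 primary, Cy3 secondary) in fixed, permeabilized human HepG2 cells imaged at 20x. Exposure lasted 72 hr over ten concentrations from 0.39 to 200 uM, 0.5% DMSO, in duplicate. Bidirectional fit versus DMSO.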

Experiment [17] is described as follows: APR_HepG2_StressKinase_24hr: Apredica 24-hour HepG2 Assay for Stress Kinase (AID 2282922). As to conditions: HepG2 stress kinase (phospho-c-Jun) imaging, actives raise or lower the signal. The essentials:
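Read-out: phospho-c-Jun immunofluorescence (Cy3 secondary) quantified by high-content imaging at 20x, nuclei defined by Hoechst 33342. Human HepG2 liver cells dosed 24 hr, 0.39–200 uM, DMSO 0.5% v/v; gain or loss of signal fitted relative to DMSO.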

A short description of experiment [18]: APR_HepG2_MitoMass_72hr: Apredica 72-hour HepG2 Assay for Mitochondrial Mass (AID 2282924).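 Further: MitoTracker Red CMXRos stain intensity per cell imaged as mitochondrial mass.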 As to conditions: high-content imaging, actives raise or lower the signal. In outline:
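Read-out: MitoTracker Red fluorescence intensity from automated imaging (20x, six fields per well) in human HepG2 liver cells. Dosing ran 72 hr, 0.39–200 uM, 0.5% DMSO; bidirectional curve fitting versus DMSO baseline.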

Experiment [19] in a line: APR_HepG2_NuclearSize_72hr: Apredica 72-hour HepG2 Assay for Nuclear Size (AID 2282925). As to conditions: high-content imaging, actives raise or lower the signal. The essentials:
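Read-out: nuclear diameter from Hoechst 33342 images (ArrayScan, 20x, six fields/well), via cell-cycle image analysis. HepG2 were dosed 0.39–200 uM for 72 hr in 0.5% DMSO. Bidirectional fit relative to DMSO.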

The nature of experiment [20]: APR_HepG2_MitoticArrest_72hr: Apredica 72-hour HepG2 Assay for Mitotic Arrest (AID 2282918). As to conditions: high-content imaging, actives raise or lower the signal. In outline:
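Read-out is phospho-histone H3 immunofluorescence with Hoechst nuclear segmentation, imaged at 20x. Human HepG2 liver cells received ten concentrations (0.39–200 uM, final DMSO 0.5% v/v) for 72 hr before fixation. Gain or loss of signal was fitted relative to DMSO.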

Inconclusive results are not listed. Activity calls are given as the source filed them. How the source made its calls, unless noted: active means hit-call score of the fitted dose curve at least 0.9, where 1 is the maximum; inactive means score below 0.9.

Regarding `O=S(=O)(O)CCC(F)(F)C(F)(F)C(F)(F)C(F)(F)C(F)(F)C(F)(F)F`, the compound was called inactive in [1].
Regarding `CCN(CC)C(=S)SSC(=S)N(CC)CC`, the compound was classed as inactive in [1], in experiment [2], in experiment [3], in experiment [7] and in [19]. For the same compound, the AC50 – broadly, the concentration at which the activity in the assay is half-maximal – was 50.6 µM (active) in [4]; 78.9 µM (active) in [5]; 25.2 µM (active) in [6]; 26.1 µM (active) in [8]; 4.83 µM (active) in experiment [9]; 3.04 µM (active) in experiment [10]. For the same compound, the AC50 in experiment [11] is 22.9 µM (active); in experiment [12] it was 27.1 µM (active); in [13], 37.4 µM (active); in experiment [14], 60.7 µM (active); in experiment [15], 7.04 µM (active); in [16], 31 µM (active). For the same compound, the concentration at half-maximal activity (AC50) in [17] was 87.4 µM (active); in [18], 14.4 µM (active).
As to `OC(O)(C(F)C(O)(O)C(F)(F)F)C(F)(F)F`, the compound was called inactive in experiment [1].
For the compound `FC(F)(F)COC(OCC(F)(F)F)OCC(F)(F)F`, in experiment [1], the compound was classed as inactive.
Regarding `OCCOCCOCCO`, the outcome in experiment [1], in [2], in experiment [3], in experiment [4], in [5] and in [6] was inactive. For the same compound, the call in experiment [7], in experiment [8], in [9], in experiment [10], in experiment [11] and in experiment [12] was inactive. The compound was classed as inactive in experiment [13], in experiment [14], in experiment [15], in experiment [16], in experiment [17] and in experiment [18]. The result in experiment [19] was inactive.
In the case of `NCC(F)(F)C(F)(F)C(F)(F)C(F)(F)F`, the result in experiment [1] was inactive.
With `CCCCCCCCCC`, the compound was classed as inactive in experiment [1], in experiment [2], in experiment [3], in experiment [4], in [6] and in experiment [7]. Further, the outcome in experiment [8], in experiment [9], in experiment [10], in [11], in experiment [12] and in experiment [13] was inactive. For the same compound, the result in experiment [20], in experiment [14], in experiment [15], in [16], in [17] and in experiment [18] was inactive. The compound was called inactive in experiment [19].
`S=P(N1CC1)(N1CC1)N1CC1`: the call in experiment [1] was inactive.
Turning to `C=CN1CCCC1=O`, the compound was called inactive in experiment [1], in experiment [2], in experiment [3], in experiment [4], in experiment [6] and in experiment [7]. The call in experiment [8], in experiment [9], in experiment [10], in experiment [11], in experiment [12] and in experiment [13] was inactive. Also, the outcome in experiment [20], in experiment [14], in [15], in [16], in experiment [17] and in [18] was inactive. For the same compound, the outcome in experiment [19] was inactive.
Consider `COc1cc(C(C)C)c2c(c1)S(=O)(=O)N(COc1cc(=O)n3cccc(OCCN4CCCCC4)c3n1)C2=O`, for which the call in [1], in experiment [3], in experiment [10], in experiment [12], in [13] and in experiment [14] was inactive. Besides, the outcome in [16], in experiment [17], in [18] and in experiment [19] was inactive. Moreover, the half-maximal activity concentration (AC50) is 17.7 µM (active) in experiment [2]; 24.2 µM (active) in experiment [4]; 15.8 µM (active) in [5]; 24 µM (active) in experiment [6]; 26.4 µM (active) in experiment [7]; 29.1 µM (active) in experiment [8]. For the same compound, the results for the half-maximal activity concentration (AC50) in experiment [11] and in experiment [15] were 23.1 µM (active) and 10.7 µM (active), respectively.
In the case of `FC(F)C(F)(F)COCC1CO1` (stereo not drawn), the compound was classed as inactive in experiment [1].
Regarding `O=c1[nH]cnc2c1ncn2[C@H]1CC[C@@H](CO)O1`, the compound was classed as inactive in experiment [1], in [2], in experiment [3], in [4], in [5] and in experiment [6]. The compound was classed as inactive in [8], in experiment [10], in experiment [11], in experiment [12], in experiment [13] and in experiment [14]. For the same compound, the result in [15], in experiment [16], in experiment [17], in experiment [18] and in [19] was inactive. For the same compound, the concentration at half-maximal activity (AC50) in experiment [7] was 0.039 µM (active).

The values above are taken from PubChem BioAssay (EPA / NIEHS).
